Results taken from PubChem BioAssay (NCATS).
Results filed as inconclusive are left out. Entries that show only a call come without a potency. A number with no mark means an inactive call. The source made the active and inactive calls. The call rests on the fitted dose curve; in most records, active means well fitted cell-killing curve with a large enough effect; inconclusive means small, poorly fitted or top-dose-only effect, or effect the other way; inactive means flat fitted curve, though single readings scatter.

What follows are compounds tested on CAOV3 (assay: Primary qHTS to identify gynecologic anti-cancer compounds using libraries of approved drugs and bioactive compounds (AID 1345084; further: nearly all actives have a fitted effect of over 55% in size)). Settings: Gynecologic cancer cell panel viability, ATPlite luminescence, 48 h; series mostly up to 57.5 µM.
Source text: National Center for Advancing Translational Sciences [NCATS] Assay Overview: Chemotherapeutic drug responses vary from cancer to cancer and from patient to patient. These variations could be caused by a number of factors including patient genomic background, tumor mutations, tumor heterogeneity, and aspects of drug treatment. Chemotherapeutic drug resistance is also a common issue and can lead to ineffective treatment and patient death. Here we have profiled the cell killing effects of thousands of compounds to characterize the responses in three gynecological cancers, identify cancer-selective compounds, and understand the diversity of responses to these compounds from pan-cancer suppressors to single cell line selective compounds. In this assay, we screened a 7,914 compound drug library that included approved drug and bioactive compounds in six ovarian, three cervical, and […] placental cancer cell lines using the ATPlite assay for cell viability. […] The cervical cancer cell lines included HeLa, Ca Ski, and C-33 A. The placental cancer cell lines included JEG-3. HEK 293T cells were used as the control cell line to determine the selectivity index. ATPlite is a luminescence based assay reliant on the conversion of a luciferase substrate to light in the presence of ATP. As a cytotoxic compound will suppress growth and decrease the number of cells, the concentration of ATP will decrease, and less light signal will be detected in the well.
Assay Protocol Summary: 1,000 cells in 4 uL of media were dispensed into white, solid bottom 1536-well plates using a Multidrop Combi (Thermo Scientific). The Assay plates were incubated for 16 hours at 37 C with 5% CO2 in assay plates, followed by the addition of 23 nL of DMSO or drug dissolved in DMSO. Each compound was assayed in five concentrations (0.092, 0.46, 2.3, 11.5, and 57.5 uM), using the automated Wako 1536 Pin Tool workstation and incubated at 37 C with 5% CO2 48 hours. 4 uL of ATPlite, the ATP monitoring reagent, was then added to the each well of the assay plates using the Multidrop Combi reagent dispenser followed by incubation for 15 minutes at room temperature. The resulting luminescence was measured using the ViewLux plate reader.

| SMILES | Potency | activity change, negative = cytotoxicity |
| --- | --- | --- |
| COc1ccc(OC)c(C2C(C#N)=C(N)Oc3n[nH]c(-c4ccc5ccccc5c4)c32)c1 (stereo not given) | inactive | – |
| CC1(C(=O)O)CCCC2(C)C3CCC4CC3(CCC12)CC4C(=O)O (stereo not given) | inactive | – |
| C/C=C(\C)C(=O)OC[C@H]1O[C@@H](O[C@H]2[C@@H](O[C@H]3O[C@H](COC(=O)/C(C)=C/C)[C@@H](O)[C@H](O)[C@H]3O[C@@H]3O[C@H](CO)[C@@H](O)[C@H](OC(=O)/C(C)=C/C)[C@H]3O)O[C@H](COC(=O)/C(C)=C/C)[C@@H](O)[C@@H]2O)[C@H](O)[C@@H](O)[C@@H]1O | – | 5.53% [at 11.6 µM] |
| C=C1C(O)CCC2(C)CC3(OC)OC(=O)C(C)=C3CC12 (stereo not given) | inactive | – |
| CC1CCC2C(C)(C)[C@H](O)CC[C@]2(C)C12Cc1c(O)cc3c(c1O2)CN(C(CCC(=O)O)C(=O)O)C3=O (stereo not given in full) | inactive | – |
| COc1cc(C2OCC3(O)C(c4ccc(O[C@@H]5O[C@H](CO)[C@@H](O)[C@H](O)[C@H]5O)c(OC)c4)OCC23O)ccc1O (stereo not given in full) | inactive | – |
| CCC(C)(C)C1CCc2c(sc(NC(=O)c3ccc(Br)cc3)c2C#N)C1 (stereo not given) | inactive | – |
| CC1CC(=O)[C@]2(O)C(C(=O)OCCc3ccc(O)c(O)c3)=CO[C@@H](O[C@@H]3O[C@H](CO)[C@@H](O)[C@H](O)[C@H]3O)[C@H]12 (stereo not given in full) | inactive | – |
| COC(=O)C1=CO[C@@H](O[C@@H]2O[C@H](CO)[C@@H](O)[C@H](O)[C@H]2O)[C@@H]2C(CO)=CC[C@H]12 | inactive | – |
| COC(=O)C1=CO[C@@H](O[C@@H]2O[C@H](CO)[C@@H](O)[C@H](O)[C@H]2O)[C@H]2[C@@H]1[C@H](O)C[C@]2(C)O | inactive | – |
| Cc1occc1C(=O)n1ccnc1 | inactive | – |
| CCC1(O)CC2c3cc(OC)c(OC)cc3CCN2CC1CC(C)C (stereo not given) | inactive | – |
| COc1cc([C@H]2OC[C@](O)(Cc3ccc(O[C@@H]4O[C@H](CO)[C@@H](O)[C@H](O)[C@H]4O)c(OC)c3)[C@@H]2CO)ccc1O | inactive | – |
| CCN(CCN(C)C)C(=O)CNCc1cc(C(N)=O)ccn1 | inactive | – |
| C[C@]12CC/C(=N\OCC(=O)O)C=C1CC[C@@H]1[C@@H]2[C@@H](O)C[C@@]2(C)[C@H]1CC[C@]2(O)C(=O)CO | inactive | – |
| CC1(C)C2CC[C@@]34CC(CC[C@H]3[C@]2(C)CC[C@@H]1O[C@@H]1O[C@H](CO)[C@@H](O)[C@H](O)[C@H]1O)[C@](C)(O)C4 (stereo not given in full) | inactive | – |
| C[C@@H]1[C@H](O)[C@@H]2OC(=O)C3=C2[C@H](CCC3)[C@@]12C[C@@H](c1ccoc1)OC2=O | inactive | – |
| C=C1CC/C=C(/C(=O)O)CCC2C1CC2(C)C (stereo not given) | inactive | – |
| CC12CC(c3ccoc3)OC(=O)C1CCC1(C)C2CCC(O)C1(C)O (stereo not given) | inactive | – |
| CC/C=C\C(O)C(O)C1=C(C)C(=O)C2(O1)C(=O)NC(OC)(C(=O)c1ccccc1)C2O (stereo not given) | inactive | – |

| SMILES | Potency | activity change, negative = cytotoxicity |
| --- | --- | --- |
| NC(=O)c1ccc(F)c2c1C[C@@H](N(C1CCC1)C1CCC1)CO2 | inactive | – |
| Cc1oc2nc3c(c(NC(=O)CN4CCCC4=O)c2c1C)CCCC3 | inactive | – |
| N#CC1C(=O)N=C(c2cc(Cl)ccc2O)C=C1c1cc(OCc2ccccc2)cc(OCc2ccccc2)c1 (stereo not given) | inactive | – |
| O=C(Nc1cc(-c2ccccc2)nn1-c1ccccc1F)c1ccc([N+](=O)[O-])cc1 | inactive | – |
| C[C@@H](CC[C@@H]1[C@@]2(C)CCCC(C)(C)C2CC[C@@]1(C)O)CC(=O)O (stereo not given in full) | inactive | – |
| CC(=O)c1c(C)cccc1O[C@@H]1O[C@H](CO)[C@@H](O)[C@H](O)[C@H]1O | inactive | – |
| O=C(C[C@@H]1C(C(=O)O)=CO[C@@H](O[C@@H]2O[C@H](CO)[C@@H](O)[C@H](O)[C@H]2O)/C1=C\CO)OCCc1ccc(O)cc1 | inactive | – |
| C=C(C)[C@@H]1CC[C@]2(C)CC[C@]3(C)C(CCC4[C@@]5(C)CC[C@H](O)C(C)(C)C5CC[C@]43C)C12 (stereo not given in full) | inactive | – |
| COc1cc(O)cc(C)c1C(=O)O[C@H]1[C@@H](O)[C@@H](n2ccc(=O)[nH]c2=O)O[C@@H]1CO | inactive | – |
| CC1CC(O)/C=C/C(O)/C=C\C(=O)O1 (stereo not given) | inactive | – |
| O=S(=O)(O)c1ccc(Nc2ncnc3c2ncn3[C@@H]2O[C@H](CO)[C@@H](O)[C@H]2O)cc1 | inactive | – |
| CC1=C2CC(O)(C(C)(C)O)C(O[C@@H]3O[C@H](CO)[C@@H](O)[C@H](O)[C@H]3O)CC(C)C2CC1=O (stereo not given in full) | inactive | – |
| COC(=O)C1=COC(O[C@@H]2O[C@H](COC(=O)/C=C/c3ccc(O)cc3)[C@@H](O)[C@H](O)[C@H]2O)C2C(CO)=CCC12 (stereo not given in full) | inactive | – |
| CC1=CC(=O)[C@]2(O[C@@H]3O[C@@H](C)[C@H](O)[C@@H](O)[C@H]3O)C=CO[C@@H](O[C@@H]3O[C@H](CO)[C@@H](O)[C@H](O)[C@H]3O)[C@H]12 | inactive | – |
| Cc1cc(Cn2cnc3c2CC(C(=O)O)N(C(=O)C(c2ccccc2)c2ccccc2)C3)ccc1N(C)C (stereo not given) | inactive | – |
| CC(=O)OCC1=CCC2C(C)(C)CCCC2(C)C12CCC(C)(CC(=O)O)O2 (stereo not given) | inactive | – |
| C=C(C)C(O)COc1ccc(CC(=O)O)cc1 (stereo not given) | inactive | – |
| C=C1CC23CC(=O)C4C(CO)(CO)CCCC4(C)C2CCC1C3 (stereo not given) | inactive | – |
| C[C@@H]1CC[C@]2(C(=O)O[C@@H]3O[C@H](CO[C@@H]4O[C@H](CO)[C@@H](O[C@@H]5O[C@@H](C)[C@H](O)[C@@H](O)[C@H]5O)[C@H](O)[C@H]4O)[C@@H](O)[C@H](O)[C@H]3O)CC[C@]3(C)C(=CCC4[C@@]5(C)C[C@@H](O)[C@H](O)[C@@](C)(CO)C5CC[C@]43C)C2[C@H]1C (stereo not given in full) | – | -4.15% [at 11.6 µM] |
| O=C(O)c1cccc(CN2C(=O)/C(=C(\c3ccccc3)c3ccc(Cl)cc3)c3ccccc32)c1 | inactive | – |
